# DAX1 inh-1: NR0B1 (DAX1) inhibition; P51843; HEK293 Gal4-DAX1 luciferase reporter, luminescence; inhibition, % at 6.75 µM; 340,000 tested, 0.99% active;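 active = inhibition above the mean over all tested compounds plus 3 SD, cut at about 4.2% in these data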;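 also: inhibition shows as a rise in luminescence from relieved DAX1 repression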
# Target sequence (P51843 207-470 limits assumed): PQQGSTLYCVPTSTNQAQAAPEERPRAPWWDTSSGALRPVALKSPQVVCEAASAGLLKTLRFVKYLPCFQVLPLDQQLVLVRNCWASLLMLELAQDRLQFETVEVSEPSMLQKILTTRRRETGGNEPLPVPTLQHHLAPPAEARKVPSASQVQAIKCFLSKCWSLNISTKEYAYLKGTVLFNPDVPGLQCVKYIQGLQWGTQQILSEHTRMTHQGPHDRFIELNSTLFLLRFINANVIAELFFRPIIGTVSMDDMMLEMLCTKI
# hgDAF12 agonist: hgDAF-12 agonism, primary luciferase screen; HEK293 GAL4-hgDAF12 UAS-luciferase reporter, agonist luminescence; normalized to butyrate control; activation, % at 6.8 µM; 370,000 tested, 1.8% active; AID 687014;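 active = activation above a cutoff set at the mean of all screened compounds plus 3 SD, cut at about 10% in these data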
# ssDAF-12 act: activators of S. stercoralis DAF-12 nuclear receptor | HEK293 ssDAF-12/GRIP1 lit1-tk-luc reporter, luminescence; % of 3 µM dafachronic acid response | activation, % at 6.8 µM | 370,000 tested, 1% active | AID 652126;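 active = activation above the mean over all tested compounds plus 3 SD, cut at about 0.9% in these data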
# DAX1 inh-2: blocks DAX1 repression of SF-1 activated StAR promoter; HEK293T StAR-luciferase reporter, SF-1/DAX-1 repression relief; inhibition, % at 6.8 µM; 370,000 tested, 1.1% active;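 active = inhibition above the mean over all tested compounds plus 3 SD, cut at about 3.6% in these data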;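 also: higher inhibition means more luminescence from relief of DAX-1 repression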
# AHR act: activators of human aryl hydrocarbon receptor; AHR-responsive luciferase reporter cells, luminescence; AID 2796; 320,000 tested, 2.5% active; activation, % at 5 µM; in the data active = activation above about 47%
# hcDAF-12 act: H. contortus DAF-12 activation, primary screen; HEK293 hcDAF-12 lit1-tk-luc reporter, luminescence; 0% DMSO, 100% Δ7-dafachronic acid; activation, % at 6.8 µM; 370,000 tested, 1.4% active; AID 652067;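 active = activation above the mean of all tested compounds plus 3 SD, cut at about 5.5% in these data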
# LXRb hcDAF ctr: counter-screen for hcDAF-12 agonists: agonists of human LXR-beta. 3,400 tested, under 10 active. shares compounds with hcDAF-12 act. activation, % at 6.8 µM. HEK293 Gal4-LXR tk-luc reporter, luminescence, 24 h; normalized: DMSO 0%, positive control 100%;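 active = mean percent activation of the reporter above a cutoff set as the average over tested compounds plus their standard deviation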
# hcDAF12 conf: hcDAF-12 agonism, confirmation assay. 3,400 tested, 61% active. HEK293 hcDAF-12 lit1-tk-luc reporter, luminescence; % of Δ7-dafachronic acid response. shares compounds with hcDAF-12 act. AID 743032. activation, % at 6.8 µM;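 active = mean activation across triplicate tests above the threshold derived from the earlier primary screen, cut at about 5.5% in these data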
# Numbers stand for hits; 0 = inactive; - = no result given. Most compounds without a hit are left out; they make up all but 5.7% or so of the library.
SMILES,DAX1 inh-1,hgDAF12 agonist,ssDAF-12 act,DAX1 inh-2,AHR act,hcDAF-12 act,LXRb hcDAF ctr,hcDAF12 conf
CN1CCN(c2nc(-c3cc4ccccc4o3)cs2)CC1,0,0,0,0,0,0,-,-
COc1cc(C2NC(=O)N(C)C(C)=C2C(=O)OCc2ccccc2)cc(Br)c1O (stereo not drawn),0,0,0,0,0,0,-,-
Cc1occc1C(=O)N/N=C/c1ccc(N(C)C)cc1,0,0,0,0,0,7.3,0,7.2
CCOCCc1c(O)nc(SCC)[nH]c1=O,0,0,0,0,0,0,-,-
Cc1cccc(C)c1Nc1nnc(SCc2nc3ccccc3s2)s1,0,13.1,0.9,0,0,11.5,0,11.3
CCOC(CCNC(=O)c1cn(CCOC)c(=O)c2c1c1ccccc1n2C)OCC,0,0,0,0,0,0,-,-
Cc1ccccc1NC(=O)CN1C(=O)S/C(=C/c2cccnc2)C1=O,0,0,0,0,0,0,-,-
O=C(Nc1ccc2c(c1)OCO2)c1noc2c1CCCCC2,0,12.2,0,4.4,0,9.0,0,6.1
O=c1c(=Nc2ccccc2O)c(=O)c2ccccc12,0,0,0,0,0,8.3,0,0
Cn1c2ccc(F)cc2c2nc3ccccc3nc21,0,0,0,0,0,7.1,0,8.3
Cn1c(N)c(C(=O)CN2CCN(S(=O)(=O)c3ccccc3C#N)CC2)c(=O)n(C)c1=O,0,0,0,0,-,0,-,-
Cc1ccc(NC(=O)Nc2ccccc2)cc1[N+](=O)[O-],0,0,0,0,0,7.5,0,0
CON(Cc1ccccc1)S(=O)(=O)c1ccccc1Br,-,0,0,0,-,0,-,-
CCOc1cc2c3c(c1)C1(C(=O)N3C(C)(C)CC2C)C(C#N)=C(N)N2C(=C1C#N)Nc1ccccc12 (stereo not drawn),0,0,0,0,58,7.2,0,0
Cc1ccc(S(=O)(=O)CCC(=O)Nc2cccc(Cl)c2)cc1,0,0,0,0,0,0,-,-
CN(N=Cc1ccccc1O)c1ccc2ccccc2n1,0,12,2.4,0,-,8.6,0,12
O=C(NCc1n[nH]c(=S)n1-c1ccc(Cl)c(Cl)c1)c1ccc(S(=O)(=O)N2CCCCC2)cc1,0,0,0,0,0,0,-,-
Cc1cccc(NCc2nc3ccccc3n2C)c1,0,0,0,0,47.2,7.5,0,6.9
CCOc1ccc(S(=O)(=O)NCCC(=O)Nc2cccc(C(=O)OC)c2)cc1,0,0,0,0,0,0,-,-
CC(=O)c1cccc(N=Nc2c(C)[nH]c3ccccc23)c1,0,0,1.4,0,64,6.7,0,0
COC1OC(c2ccccc2)=C(c2cnc(N)nc2)c2ccc(F)cc21 (stereo not drawn),-,0,0,0,-,0,-,-
COc1ccc(/C=C\c2nc(=O)c3ccccc3o2)cc1,0,19,0,4.2,-,7.2,0,11
COc1ccc(C2c3[nH]c4ccccc4c3CCN2C(=O)c2ccc(=O)n(C)n2)c(F)c1 (stereo not drawn),0,0,0,0,0,6.9,0,0
Cc1ccccc1C(=O)Nc1ccc2c(c1)OCO2,0,12.9,0,0,0,6.8,0,0
O=C(CCn1nnc2ccccc21)N1CCN(c2ccccc2F)CC1,-,11,0,0,-,8.8,0,0
SMILES,DAX1 inh-1,hgDAF12 agonist,ssDAF-12 act,DAX1 inh-2,AHR act,hcDAF-12 act,LXRb hcDAF ctr,hcDAF12 conf
COc1cc(C)c(NC(=O)c2cccc(S(=O)(=O)N3CCCC3)c2)cc1OC,0,0,0,0,0,0,-,-
N#CC(c1ccccc1O)N1N=C(c2ccccc2)CC1c1ccccc1 (stereo not drawn),0,0,1.6,0,0,9.2,0,7.3
O=C(Nc1ccc2c(c1)OCO2)c1cccs1,0,11.9,0,0,88.1,6.6,0,6.1
Brc1ccc(-c2nc(N/N=C/c3cccnc3)c3ccccc3n2)cc1,0,13,1.6,0,0,11,0,14
COc1ccc(/C=C/C(=O)Nc2cc(C(F)(F)F)ccc2Cl)cc1,0,0,0,0,0,0,-,-
CCC(=O)Nc1cccc(NC(=S)NC(=O)c2cccc(C)c2)c1,0,0,0,0,0,0,-,-
O=C(c1ccc2n[nH]nc2c1)N1CCN(c2ccc(C(F)(F)F)cn2)CC1,0,0,0,0,0,0,-,-
O=S1(=O)N[C@H](Cc2ccccc2)COc2cccc(N3CCC[C@H]3CO)c21,-,0,0,0,-,0,-,-
CN1N=C(C(=O)N2CCc3c([nH]c4ccccc34)C2c2ccccc2Cl)CCC1=O (stereo not drawn),0,12.0,1.7,0,0,7.8,0,6.9
CCc1ccc(-c2cn(C3CCCCC3)c(=S)[nH]2)cc1,0,0,0,0,62.5,10.6,0,0
COc1ccc(Cl)cc1C(=O)Nc1ccc2c(c1)OCCO2,8.4,0,3.0,0,-,8.6,0,11.7
Cn1c2ccc(F)cc2c2nnc(SCCN3CCCCC3)nc21,0,0,1.1,0,-,8.2,0,6.9
Nc1[nH]c2cc(Cl)ccc2c1C(=O)NCCc1ccc(Cl)cc1,-,0,0,0,-,6.6,0,7.2
Cc1cccc(NC(=S)NCc2ccccn2)c1,0,0,0,0,0,0,-,-
COc1ccccc1-n1c(-c2cccnc2)n[nH]c1=S,0,0,0,0,0,0,-,-
S=C(NN=C1CCCCC1=NNC(=S)N1CCOCC1)N1CCOCC1,-,0,0,0,-,0,-,-
Nc1nn(-c2ccccc2)c(N)c1N=Nc1ccccc1F,0,18,2.1,0,64,10,0,8.8
CC(=O)c1cccc(NC(=O)/C(=C\c2cccnc2)NC(=O)c2ccc(C)cc2)c1,0,0,0,0,0,0,-,-
N#C/C(=C\c1ccc(-c2nc3ccccc3s2)o1)C(N)=O,0,0,0,0,0,6.8,0,0
O=C(CN1C(=O)c2ccccc2S1(=O)=O)NCc1ccccc1,0,0,0,0,0,0,-,-
COc1cccc(CNC(=O)CN2C(=O)COc3ccc(S(=O)(=O)N4CCCCC4)cc32)c1,0,0,0,0,0,0,-,-
C/C(=N\NC(=O)c1cc(-c2ccccc2)nc2ccccc12)c1ccc(Cl)cc1,-,0,0,0,-,0,-,-
O=C(N/N=C\c1cc2c(cc1[N+](=O)[O-])OCO2)c1cccs1,0,0,0,0,-,0,-,-
COc1cccc2cc(C(=O)Nc3ccccc3C)/c(=N/O)oc12,0,0,0,0,0,9.2,0,6.3
Oc1[nH]c2ccccc2c1/C=N/N1CCCCC1,0,0,0,0,0,14.2,0,0
CCOC(=O)c1cc2ccc3ccccc3c2s1,0,11,1.3,0,0,7.2,0,11
CCc1ccc([C@H]2[C@@H]3C(=O)C[C@@H]4C(=O)N(C5CCCCC5)C(=O)[C@@H]4[C@@H]3CN2S(=O)(=O)c2ccc(C)cc2)cc1,-,0,0,0,-,0,-,-

# High-throughput results (PubChem BioAssay)
